HP1b binding inh – inhibitors of HP1-beta chromodomain binding to methylated histone tails; AID 540317; Potency, µM (highest dose often 114 µM), for the others: at the highest dose activity change, negative = inhibition, usual class: inhibitors; actives 0.56% (n = 390,000); P83916; AlphaScreen HP1-beta / biotin-H3K9me3 peptide binding; note: nearly all actives have a fitted effect of over 70% in size
Target sequence (P83916 whole entry, looked up): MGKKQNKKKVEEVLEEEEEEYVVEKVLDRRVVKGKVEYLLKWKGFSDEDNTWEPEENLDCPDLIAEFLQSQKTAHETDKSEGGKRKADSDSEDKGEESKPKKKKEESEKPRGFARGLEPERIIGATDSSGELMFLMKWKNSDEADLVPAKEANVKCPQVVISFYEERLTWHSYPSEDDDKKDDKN
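Compound inhibition of the preformed complex between 50 nM HP1-beta and 50 nM biotinylated H3K9me3 peptide was read by AlphaScreen. Buffer was PBS pH 7.4 with 0.01% Tween-20. Incubations ran 30 min at room temperature, with 10 ug/mL donor/acceptor beads.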
JMJD2A Tudor – JMJD2A Tudor domain (human) inhibition. O75164. AlphaScreen JMJD2A-Tudor / H3K4me3 peptide binding. Potency, µM (top dose mostly 114 µM), without a hit: at the top dose activity change, negative = inhibition, actives largely listed as inhibitors. actives 4.4% (n = 390,000). AID 504339; note: % is set by controls: 0 for no effect and ±100 for the full control effect; nearly all actives have a fitted effect of over 50% in size
L3MBTL1 block – inhibitors of human L3MBTL1; AlphaScreen L3MBTL1–H3K9me1 peptide binding; actives 0.66% (n = 230,000); AID 485360; Q9Y468; Potency, µM (top dose mostly 57.1 µM), inactives show top-dose activity, negative = inhibition, most hits filed as inhibitors; note: % is set by controls: 0 for no effect and ±100 for the full control effect; nearly all actives have a fitted effect of over 60% in size
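L3MBTL1 (50 nM) pre-complexed 30 min with biotinylated H3(1-15)K9me1 peptide (75 nM), then compounds added for 30 min at room temperature; AlphaScreen streptavidin donor/nickel chelate acceptor beads (10 ug/mL final) read after 30 min dark incubation.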
BAZ2B inh – BAZ2B (human) inhibition; Q9UIF8; AlphaScreen BAZ2B-H3K14Ac peptide displacement; Potency, µM (highest dose often 114 µM), for inactives: top-dose activity change, negative = inhibition, usual class: inhibitors; actives 4.4% (n = 360,000); AID 504333; note: % is set by controls: 0 for no effect and ±100 for the full control effect; nearly all actives have a fitted effect of over 60% in size
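BAZ2B 50 nM plus b-H3(5-23)K14Ac 50 nM, PBS pH 7.4/0.01% Tween-20, 30 min RT; compound added (max 110 uM), 30 min RT; streptavidin donor/Ni-chelate acceptor beads 10 ug/mL final, 20 min dark; AlphaScreen read.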
G9a block – inhibitors of human histone lysine methyltransferase G9a | G9a H3K9 monomethylation, AlphaScreen, 2 h | actives 8.8% (n = 350,000) | Q96KQ7 | Potency, µM (titrated, usually from 102 µM), for the others: at the highest dose activity, negative = inhibition, actives largely listed as inhibitors; note: % is set by controls: 0 for no effect and ±100 for the full control effect; nearly all actives have a fitted effect of over 75% in size
Target sequence (Q96KQ7 913-1193 limits assumed): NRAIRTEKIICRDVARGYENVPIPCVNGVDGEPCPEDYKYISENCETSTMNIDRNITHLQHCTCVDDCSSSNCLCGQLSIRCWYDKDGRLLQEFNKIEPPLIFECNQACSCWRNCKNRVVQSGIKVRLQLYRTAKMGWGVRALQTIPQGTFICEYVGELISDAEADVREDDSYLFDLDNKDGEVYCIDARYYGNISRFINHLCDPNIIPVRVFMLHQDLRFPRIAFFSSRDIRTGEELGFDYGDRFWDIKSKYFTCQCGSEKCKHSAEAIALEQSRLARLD
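Compounds were preincubated with 20 nM G9a for 15 min, after which biotinylated H3K9 peptide (500 nM) and SAM (20 uM) started a 2 h room-temperature reaction. Monomethylated product was quantified by antibody-based AlphaScreen chemiluminescence.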
GLS inh – glutaminase GLS (human) inhibition | O94925 | GLS enzymatic activity, qHTS titration | Potency, µM (highest dose often 45.5 µM), inactives show at the top dose activity change, negative = inhibition, actives largely listed as inhibitors | actives 0.21% (n = 410,000); note: % is set by controls: 0 for no effect and ±100 for the full control effect
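Glutamate formation by hKGA was monitored fluorometrically using coupled glutamate oxidase, HRP and Amplex Red. Substrate was added as 1 mM L-glutamine solution; incubation was 30 min at RT after an initial read.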
The depositor's hits bear a star; ? = inconclusive; nt = no result shown; [ ] = dose if it differs, or a comment. The list is not random: actives were taken first. Their share in the collection is about 10%. Calls come from the whole dose curve; as a rule, active = well fitted curve in the direction sought with a large enough effect; inconclusive = small, poorly fitted or top-dose-only effect, or another doubt; inactive = no such curve, though single readings can be large; an effect the other way counts as inactive or inconclusive. Potency is the fitted concentration of half-maximal effect.

SMILES	HP1b binding inh	JMJD2A Tudor	L3MBTL1 block	BAZ2B inh	G9a block	GLS inh
O=[N+]([O-])c1cc(CN2CCCC2)c2cccnc2c1O	?	13µM*	4µM*	5µM*	?	30%
Cc1ccc(OCCCCn2ccnc2)c(Cl)c1	-1%	?	nt	-38%	-16%[59 µM]	-9%
O=C(CSc1ccc(-c2ccccn2)nn1)c1ccccc1	37%	7.1µM*	nt	3.5µM*	?	-8%
C=C(C)Cn1c(SCC(=O)Nc2cc(C)ccc2C)nc2sc3c(c2c1=O)CCCC3	1%	-7%	nt	-9%	-20%[59 µM]	-14%
Oc1c(Br)cc(/C=N/Nc2ccc(Cl)nn2)cc1Br	?	?	nt	50µM*	40µM*	?
O=C1OC2(CCCCC2)OC(=O)C1=CNc1nc2ccccc2s1	29%	-21%	nt	?	?	0%
CCOC(=O)c1c(C)[nH]c(C)c1C(=O)CN1C(=O)NC2(CCCCCC2)C1=O	20%	-16%	13%	9%	22µM*	2%
c1ccc(Cc2nnc3sc(C4COc5ccccc5O4)nn23)cc1 (stereo not given)	-33%	-23%	-12%	4%	10µM*	-1%
COc1cc2nc(N3CCN(C(=O)OCc4ccccc4)[C@H](C(=O)NC(C)(C)C)C3)nc(N)c2cc1OC	13%	-28%	7%	-17%	7.1µM*	1%
Cc1cccc(-n2c(C)cc(C(=O)C(=O)Nc3ccccc3F)c2C)c1C	10%	-17%	nt	-38%	-24%[59 µM]	-6%
Cc1ccccc1NC(=O)c1ccc(Nc2c([N+](=O)[O-])cc([N+](=O)[O-])c3ccccc23)cc1	?	?	-14%	?	7.9µM*	2%
OCC1CCCN(Cc2ccc(-c3ccccc3)cc2)C1 (stereo not given)	?	2.2µM*	6%	?	nt	-4%
Cn1cc(CCCC(=O)NCc2ccccc2Cl)c2ccccc21	22%	-16%	nt	4%	0%[59 µM]	1%
COC(=O)c1ccccc1NC(=O)CSc1nc2ccccc2nc1Cc1ccc(F)cc1	22%[57 µM]	-4%	nt	5%	-1%[59 µM]	-6%
Cc1ccc(C(=O)N2CCC(c3c[nH]c4ccccc34)(c3c[nH]c4ccccc34)CC2)cc1	0%	-36%	nt	-27%	-5%[59 µM]	5%
C/C=C/C=C/C(=O)[C@@H]1[C@@H]([C@]2(C)OC(=O)C(C)=C2O)[C@H]2/C(=C(O)/C=C/C=C/C)C(=O)[C@]1(C)C(=O)C2(C)O (stereo not given in full)	-21%	45µM*	nt	79µM*	?	10µM*
Fc1cccc(CCN2CCNC[C@@H]2Cc2ccccc2)c1	14%	56µM*	nt	nt	nt	?
CC(=O)N/C(=N\c1nc(C)cc(C)n1)Nc1ccc2ccccc2c1	44%	-3%	-1%	-22%	79µM*	-3%
Cc1[nH]c(=S)c(C#N)c(C)c1Cc1ccccc1	13%	?	-3%	-11%	?	?
COc1ccc(Cl)cc1NC(=O)c1c(C(=O)Nc2cccc(C)c2C)sc2nc(C)cc(=O)n12	5%	-6%	nt	-3%	11µM*	-11%
Cc1cc2cc(C(c3nnnn3C3CCCC3)N(Cc3cccnc3)Cc3ccco3)c(=O)[nH]c2cc1C (stereo not given)	14%	-29%	nt	-1%	?	0%
COc1ccccc1N1CCN(S(=O)(=O)c2ccc3c(c2)CCCN3C(C)=O)CC1	19%[57 µM]	-17%	nt	-4%	2%[59 µM]	0%
[O-][n+]1c(/C=C/c2ccccc2)ccc2ccccc21	-10%	-26%	7%	?	8%	0%
O=S(=O)(Nc1c(S(=O)(=O)c2ccccc2)c2nc3ccccc3nc2n1C1CCCCC1)c1ccccc1	68%	11%	?	4%	3%[59 µM]	-17%
O=C(Nc1cc(Cl)cc(Cl)c1)c1coc(=O)c(Br)c1	-11%	-32%	?	56µM*	50µM*	0%
SMILES	HP1b binding inh	JMJD2A Tudor	L3MBTL1 block	BAZ2B inh	G9a block	GLS inh
COc1cc(Cl)c(C)cc1NC(=O)c1cnc2c(-c3cccc(C)c3)c(C)nn2c1C	22%	-8%	nt	-5%	12%[59 µM]	7%
CC(C)c1ccc(N2C(=O)CC(NNC(=O)c3cccnc3)C2=O)cc1 (stereo not given)	40%	-3%	-6%	-21%	56µM*	?
COc1ccc(NC2=C(C)C(=O)CC2)cc1	41%	3%	nt	56µM*	2%[2.33 µM]	-3%
Cc1ccc(N2CCn3c2nc2c3c(=O)n(CCCc3ccccc3)c(=O)n2C)cc1C	40%	0%	nt	-3%	0%[59 µM]	-9%
Cc1c(C)c2c(c(C)c1OC(=O)CCC(=O)OCCO)CC[C@](C)(CCC[C@H](C)CCC[C@H](C)CCCC(C)C)O2	nt	nt	nt	nt	nt	-2%
O=C1C(N2CCOCC2)=C(n2nnc3ccccc32)C(=O)c2ccccc21	?	-2%[11.4 µM]	nt	10µM*	40µM*	-6%
O=C1c2ccccc2C(=O)N1OS(=O)(=O)c1ccccc1	nt	nt	3%	-11%	4µM*	nt
O=[N+]([O-])c1ccccc1-c1ccc(C(=S)N2CCCC2)o1	?	56µM*	?	40µM*	10µM*	19%
CSc1nc(N)c2c3c(sc2n1)CN(C)CC3	33%	-3%	nt	1%	-18%	-16%
CC(Sc1nnc2n1CCCCC2)C(=O)Nc1ccc(S(N)(=O)=O)cc1 (stereo not given)	9%	-11%	-8%	5%	45µM*	1%
CCCS(=O)(=O)c1c(S(=O)(=O)CCC)c2cnccn2c1C(=O)c1ccc(OC)cc1	60%	-12%	2%	-17%	50µM*	1%
CS(=O)(=O)N1CCN(c2ccc(NC(=O)C(c3ccccc3)c3ccccc3)cc2)CC1	1%	-20%	-5%	0%	8.9µM*	6%
CCOc1ccccc1C(=O)N1CCCCC1CCN1CCOCC1 (stereo not given)	39%	-19%	nt	0%	-6%[59 µM]	1%
CCc1ccc(C(c2ccccc2)c2c[nH]c3ccc(C)cc23)s1 (stereo not given)	?	56µM*	nt	?	?	1%
CC1(C)Cc2cccc(OCC(=O)NCCOc3ccccc3)c2O1	-15%	20µM*	nt	-15%	-2%[59 µM]	?
C=CCOc1ccccc1CN1CCC(Oc2ccc(C(=O)N3CCCCC3)cc2)CC1	26%	-15%	nt	1%	94%	-4%
O=C(CSc1nc2ccccc2[nH]1)Nc1nc(-c2cccc(Br)c2)cs1	21%	-10%	-4%	-9%	?	8%
CCOc1ccccc1NC(=O)CC1Nc2ccccc2NC1=O (stereo not given)	8%	-23%	1%[11.4 µM]	-28%	14µM*	6%
Cc1ccc2nc(-c3ccc(N4CCOCC4)cc3)c(Nc3ccccc3C)n2c1	?	14µM*	nt	10µM*	13µM*	12%
COc1ccc(C(=O)c2sc(Nc3ccccc3)nc2N)cc1	31%	-20%	-12%	-10%	-15%	-3%
CC1(C)C(=O)N(c2ccccc2Cl)C(=O)c2ccccc21	38%	2%	nt	7%	79µM*	0%
O=C(COC(=O)c1ccccn1)Nc1cccnc1Cl	-1%	?	-4%	79µM*	28µM*	-4%
C=CCn1c(C(CCC(C)C)CC(C)(C)O)n[nH]c1=S (stereo not given)	-8%	7.1µM*	0%	10%	?	?
O=C(O)CCCC/C=C(\c1ccccc1)c1cccnc1	nt	nt	nt	nt	?	3%

High-throughput results as filed in PubChem BioAssay.
